The target of assay [1] is T1, Aurora kinase A (Homo sapiens) (UniProt O14965).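 Further: values are mean percent inhibition.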
T1 sequence (whole entry): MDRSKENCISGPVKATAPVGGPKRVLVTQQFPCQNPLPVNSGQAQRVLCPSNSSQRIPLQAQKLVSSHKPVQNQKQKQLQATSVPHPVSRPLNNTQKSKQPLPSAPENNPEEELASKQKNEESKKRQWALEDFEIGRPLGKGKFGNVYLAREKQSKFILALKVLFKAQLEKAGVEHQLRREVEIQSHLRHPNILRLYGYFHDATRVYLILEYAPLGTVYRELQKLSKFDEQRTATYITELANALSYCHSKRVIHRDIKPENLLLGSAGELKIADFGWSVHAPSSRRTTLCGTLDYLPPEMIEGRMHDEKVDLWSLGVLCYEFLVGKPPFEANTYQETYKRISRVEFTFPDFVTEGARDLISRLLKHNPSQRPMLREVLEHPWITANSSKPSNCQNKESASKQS
The settings on record: at 1 µM.

Assay [2] deals with Aurora kinase B (Homo sapiens) (UniProt Q96GD4). The note with it: at 0.1 µM.
Assay [3] has the same target. The note with it: at 1 µM.
Assay [4] concerns the target T2, Aurora kinase C (Homo sapiens) (UniProt Q9UQB9).
T2 sequence (whole entry): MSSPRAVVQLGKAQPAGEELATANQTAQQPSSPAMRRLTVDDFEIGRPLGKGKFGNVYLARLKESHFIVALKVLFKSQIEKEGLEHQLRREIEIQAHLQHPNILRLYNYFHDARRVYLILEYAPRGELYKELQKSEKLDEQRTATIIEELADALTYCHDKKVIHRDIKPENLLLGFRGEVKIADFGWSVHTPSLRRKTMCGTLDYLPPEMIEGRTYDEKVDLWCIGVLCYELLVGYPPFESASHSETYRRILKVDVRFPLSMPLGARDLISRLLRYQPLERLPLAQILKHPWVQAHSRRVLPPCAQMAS
The settings on record: at 0.1 µM.

Assay [5] concerns the target T2, Aurora kinase C (Homo sapiens). The settings on record: at 1 µM.
In assay [6] the target is Serine/threonine-protein kinase 10 (Homo sapiens) (UniProt O94804). The note with it: at 0.1 µM.
Assay [7] has the same target. The note with it: at 1 µM.
The target of assay [8] is T3, Mitogen-activated protein kinase kinase kinase kinase 2 (Homo sapiens) (UniProt Q12851).
T3 sequence (whole entry): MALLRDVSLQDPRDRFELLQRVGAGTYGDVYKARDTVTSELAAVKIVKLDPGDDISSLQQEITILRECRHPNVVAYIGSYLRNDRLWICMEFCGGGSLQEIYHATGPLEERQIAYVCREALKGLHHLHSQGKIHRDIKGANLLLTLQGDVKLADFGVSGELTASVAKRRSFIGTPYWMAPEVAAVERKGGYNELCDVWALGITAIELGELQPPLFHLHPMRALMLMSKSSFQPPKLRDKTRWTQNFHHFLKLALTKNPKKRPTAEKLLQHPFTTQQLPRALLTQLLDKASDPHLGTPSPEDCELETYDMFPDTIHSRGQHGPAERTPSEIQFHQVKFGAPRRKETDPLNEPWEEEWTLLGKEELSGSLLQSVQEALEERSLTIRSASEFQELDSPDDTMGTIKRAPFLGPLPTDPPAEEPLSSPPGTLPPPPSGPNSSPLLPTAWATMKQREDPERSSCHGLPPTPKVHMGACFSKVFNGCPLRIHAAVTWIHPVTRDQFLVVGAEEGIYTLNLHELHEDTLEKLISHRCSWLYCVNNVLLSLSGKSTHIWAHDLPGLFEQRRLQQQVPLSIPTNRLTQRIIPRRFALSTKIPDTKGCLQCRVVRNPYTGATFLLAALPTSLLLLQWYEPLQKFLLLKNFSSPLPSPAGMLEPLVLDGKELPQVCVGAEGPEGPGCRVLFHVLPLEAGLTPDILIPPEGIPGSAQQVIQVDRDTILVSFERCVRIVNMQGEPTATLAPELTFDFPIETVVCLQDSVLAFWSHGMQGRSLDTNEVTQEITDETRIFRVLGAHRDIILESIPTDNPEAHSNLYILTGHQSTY
The settings on record: at 0.1 µM.

Assay [9] deals with T3, Mitogen-activated protein kinase kinase kinase kinase 2 (Homo sapiens). The note with it: at 1 µM.
The target of assay [10] is Mitogen-activated protein kinase kinase kinase kinase 4 (Homo sapiens) (UniProt O95819). The settings on record: at 0.1 µM.
Assay [11] shares this target. The note with it: at 1 µM.
For assay [12], the target named is Dual specificity mitogen-activated protein kinase kinase 1 (Homo sapiens) (UniProt Q02750). The note with it: at 0.1 µM.
Assay [13] shares this target. The note with it: at 1 µM.
Assay [14] has as its target Misshapen-like kinase 1 (Homo sapiens) (UniProt Q8N4C8). The note with it: at 0.1 µM.
Assay [15] shares this target. The settings on record: at 1 µM.
Assay [16] concerns the target T4, Serine/threonine-protein kinase 4 (Homo sapiens) (UniProt Q13043).
T4 sequence (whole entry): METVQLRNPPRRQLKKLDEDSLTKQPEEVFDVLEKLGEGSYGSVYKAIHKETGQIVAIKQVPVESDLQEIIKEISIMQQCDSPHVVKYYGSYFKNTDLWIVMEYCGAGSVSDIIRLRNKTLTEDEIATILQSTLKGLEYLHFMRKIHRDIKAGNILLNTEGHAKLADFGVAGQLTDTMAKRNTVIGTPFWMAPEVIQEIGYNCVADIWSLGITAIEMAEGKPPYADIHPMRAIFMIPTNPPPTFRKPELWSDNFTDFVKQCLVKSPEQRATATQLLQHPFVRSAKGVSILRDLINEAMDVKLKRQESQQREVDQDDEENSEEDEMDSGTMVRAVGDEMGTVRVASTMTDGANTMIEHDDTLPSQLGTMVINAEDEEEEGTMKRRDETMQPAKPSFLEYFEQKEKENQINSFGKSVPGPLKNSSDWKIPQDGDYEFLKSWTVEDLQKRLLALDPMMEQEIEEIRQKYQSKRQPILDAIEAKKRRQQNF
The note with it: at 0.1 µM.

The target of assay [17] is T4, Serine/threonine-protein kinase 4 (Homo sapiens). The note with it: at 1 µM.
Assay [18] concerns the target T5, Serine/threonine-protein kinase 3 (Homo sapiens) (UniProt Q13188).
T5 sequence (whole entry): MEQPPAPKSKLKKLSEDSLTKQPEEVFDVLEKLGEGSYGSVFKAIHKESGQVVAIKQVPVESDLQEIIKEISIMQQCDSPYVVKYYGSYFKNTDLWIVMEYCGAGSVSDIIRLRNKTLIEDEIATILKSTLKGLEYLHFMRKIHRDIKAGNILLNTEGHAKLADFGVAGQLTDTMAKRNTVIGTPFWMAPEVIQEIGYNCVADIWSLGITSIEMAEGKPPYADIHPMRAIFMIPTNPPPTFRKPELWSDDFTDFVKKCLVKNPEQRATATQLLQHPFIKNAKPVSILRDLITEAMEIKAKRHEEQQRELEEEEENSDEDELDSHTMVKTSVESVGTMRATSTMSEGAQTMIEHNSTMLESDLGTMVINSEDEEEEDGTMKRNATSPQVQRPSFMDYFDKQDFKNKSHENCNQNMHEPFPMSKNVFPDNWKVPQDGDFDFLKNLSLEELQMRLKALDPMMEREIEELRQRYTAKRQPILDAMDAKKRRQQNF
The note with it: at 0.1 µM.

Assay [19] addresses T5, Serine/threonine-protein kinase 3 (Homo sapiens). The note with it: at 1 µM.
Assay [20] concerns the target Serine/threonine-protein kinase 26 (Homo sapiens) (UniProt Q9P289). The note with it: at 0.1 µM.

Chain of Serine/threonine-protein kinase 26 (Homo sapiens) (Q9P289 2-416 limits assumed): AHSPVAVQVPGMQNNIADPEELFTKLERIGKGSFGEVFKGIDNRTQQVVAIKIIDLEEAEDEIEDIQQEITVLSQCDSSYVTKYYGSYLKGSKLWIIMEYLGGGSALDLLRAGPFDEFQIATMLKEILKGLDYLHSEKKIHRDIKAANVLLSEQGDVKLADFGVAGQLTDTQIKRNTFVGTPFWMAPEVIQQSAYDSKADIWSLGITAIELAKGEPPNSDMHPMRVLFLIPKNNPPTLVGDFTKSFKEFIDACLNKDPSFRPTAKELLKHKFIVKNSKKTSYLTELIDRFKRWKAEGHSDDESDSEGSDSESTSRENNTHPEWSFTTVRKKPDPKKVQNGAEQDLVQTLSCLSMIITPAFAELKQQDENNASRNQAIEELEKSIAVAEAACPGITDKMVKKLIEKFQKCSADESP
Chain of Mitogen-activated protein kinase kinase kinase kinase 4 (Homo sapiens) (O95819 2-1239 limits assumed): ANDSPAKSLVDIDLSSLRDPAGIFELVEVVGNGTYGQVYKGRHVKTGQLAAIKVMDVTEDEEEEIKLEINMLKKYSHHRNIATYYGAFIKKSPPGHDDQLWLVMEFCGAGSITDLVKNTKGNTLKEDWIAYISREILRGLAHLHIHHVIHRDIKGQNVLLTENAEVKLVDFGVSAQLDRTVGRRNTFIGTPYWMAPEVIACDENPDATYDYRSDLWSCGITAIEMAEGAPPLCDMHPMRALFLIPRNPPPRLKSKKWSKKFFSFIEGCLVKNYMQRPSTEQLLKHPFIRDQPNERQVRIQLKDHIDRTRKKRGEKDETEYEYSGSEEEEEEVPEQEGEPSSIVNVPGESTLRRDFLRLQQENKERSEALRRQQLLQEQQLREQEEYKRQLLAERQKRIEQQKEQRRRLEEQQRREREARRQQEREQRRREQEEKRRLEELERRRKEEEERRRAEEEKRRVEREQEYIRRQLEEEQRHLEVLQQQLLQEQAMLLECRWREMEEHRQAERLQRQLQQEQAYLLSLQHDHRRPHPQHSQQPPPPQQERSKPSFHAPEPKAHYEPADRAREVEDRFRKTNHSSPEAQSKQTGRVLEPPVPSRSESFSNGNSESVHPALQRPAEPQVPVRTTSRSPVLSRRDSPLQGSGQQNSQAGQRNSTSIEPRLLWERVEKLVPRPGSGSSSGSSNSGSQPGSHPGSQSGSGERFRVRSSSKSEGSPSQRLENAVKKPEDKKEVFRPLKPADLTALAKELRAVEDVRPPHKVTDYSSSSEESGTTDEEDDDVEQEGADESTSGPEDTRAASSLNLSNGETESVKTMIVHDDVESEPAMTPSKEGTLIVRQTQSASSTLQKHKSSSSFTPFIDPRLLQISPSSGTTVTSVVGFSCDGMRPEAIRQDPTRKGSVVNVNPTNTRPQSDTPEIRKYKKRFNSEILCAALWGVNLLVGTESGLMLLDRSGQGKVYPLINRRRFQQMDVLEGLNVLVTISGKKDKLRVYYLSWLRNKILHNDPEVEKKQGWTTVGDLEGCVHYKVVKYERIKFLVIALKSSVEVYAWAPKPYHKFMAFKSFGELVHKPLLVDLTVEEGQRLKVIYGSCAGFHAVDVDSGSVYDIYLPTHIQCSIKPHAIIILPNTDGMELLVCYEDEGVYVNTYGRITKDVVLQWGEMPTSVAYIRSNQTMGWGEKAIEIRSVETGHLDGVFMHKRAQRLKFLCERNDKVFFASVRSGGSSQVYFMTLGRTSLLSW
Chain of Dual specificity mitogen-activated protein kinase kinase 1 (Homo sapiens) (Q02750 whole entry): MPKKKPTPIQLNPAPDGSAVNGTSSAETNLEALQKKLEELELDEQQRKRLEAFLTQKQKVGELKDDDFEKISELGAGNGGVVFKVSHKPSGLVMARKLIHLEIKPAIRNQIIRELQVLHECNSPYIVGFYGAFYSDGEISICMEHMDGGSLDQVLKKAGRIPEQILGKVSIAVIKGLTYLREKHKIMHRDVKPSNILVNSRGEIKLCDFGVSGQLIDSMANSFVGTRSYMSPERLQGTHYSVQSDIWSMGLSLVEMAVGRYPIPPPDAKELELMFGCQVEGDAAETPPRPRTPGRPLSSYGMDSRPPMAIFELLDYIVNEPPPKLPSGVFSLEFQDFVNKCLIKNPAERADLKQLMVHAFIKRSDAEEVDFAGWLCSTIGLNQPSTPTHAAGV
Chain of Aurora kinase B (Homo sapiens) (Q96GD4 whole entry): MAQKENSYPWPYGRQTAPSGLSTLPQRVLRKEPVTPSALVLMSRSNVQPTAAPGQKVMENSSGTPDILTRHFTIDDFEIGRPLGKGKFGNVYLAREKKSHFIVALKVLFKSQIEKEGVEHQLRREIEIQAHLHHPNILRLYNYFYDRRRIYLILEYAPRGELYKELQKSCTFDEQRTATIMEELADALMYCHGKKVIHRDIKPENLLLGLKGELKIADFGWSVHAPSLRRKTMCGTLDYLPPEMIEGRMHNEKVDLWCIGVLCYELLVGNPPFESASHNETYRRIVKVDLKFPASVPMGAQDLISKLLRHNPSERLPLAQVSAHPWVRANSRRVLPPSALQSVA
Chain of Serine/threonine-protein kinase 10 (Homo sapiens) (O94804 whole entry, looked up): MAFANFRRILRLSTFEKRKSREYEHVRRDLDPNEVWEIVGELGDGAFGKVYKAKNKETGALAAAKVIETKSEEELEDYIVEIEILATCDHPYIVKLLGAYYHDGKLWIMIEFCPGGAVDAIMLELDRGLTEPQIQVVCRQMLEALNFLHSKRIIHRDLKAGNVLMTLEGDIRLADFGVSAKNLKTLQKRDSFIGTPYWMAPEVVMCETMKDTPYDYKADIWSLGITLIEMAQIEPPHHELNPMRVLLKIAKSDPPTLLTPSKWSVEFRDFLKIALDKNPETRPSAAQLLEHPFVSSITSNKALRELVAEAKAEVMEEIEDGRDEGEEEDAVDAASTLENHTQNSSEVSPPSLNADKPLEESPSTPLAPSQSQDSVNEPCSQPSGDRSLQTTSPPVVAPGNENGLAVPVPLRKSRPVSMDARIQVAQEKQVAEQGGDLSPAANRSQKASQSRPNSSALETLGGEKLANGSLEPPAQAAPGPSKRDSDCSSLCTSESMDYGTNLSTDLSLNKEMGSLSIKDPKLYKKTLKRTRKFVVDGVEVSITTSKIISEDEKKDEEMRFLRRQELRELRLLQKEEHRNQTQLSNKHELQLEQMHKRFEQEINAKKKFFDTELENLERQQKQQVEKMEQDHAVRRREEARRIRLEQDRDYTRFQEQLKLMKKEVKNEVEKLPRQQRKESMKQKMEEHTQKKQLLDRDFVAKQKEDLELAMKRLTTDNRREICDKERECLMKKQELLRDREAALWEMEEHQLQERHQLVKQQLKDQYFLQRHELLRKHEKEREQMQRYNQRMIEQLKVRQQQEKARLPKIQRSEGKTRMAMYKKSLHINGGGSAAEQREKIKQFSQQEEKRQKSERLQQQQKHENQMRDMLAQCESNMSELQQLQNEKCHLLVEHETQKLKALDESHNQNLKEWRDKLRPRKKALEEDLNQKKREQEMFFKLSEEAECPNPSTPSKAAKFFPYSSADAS
Chain of Misshapen-like kinase 1 (Homo sapiens) (Q8N4C8 whole entry, looked up): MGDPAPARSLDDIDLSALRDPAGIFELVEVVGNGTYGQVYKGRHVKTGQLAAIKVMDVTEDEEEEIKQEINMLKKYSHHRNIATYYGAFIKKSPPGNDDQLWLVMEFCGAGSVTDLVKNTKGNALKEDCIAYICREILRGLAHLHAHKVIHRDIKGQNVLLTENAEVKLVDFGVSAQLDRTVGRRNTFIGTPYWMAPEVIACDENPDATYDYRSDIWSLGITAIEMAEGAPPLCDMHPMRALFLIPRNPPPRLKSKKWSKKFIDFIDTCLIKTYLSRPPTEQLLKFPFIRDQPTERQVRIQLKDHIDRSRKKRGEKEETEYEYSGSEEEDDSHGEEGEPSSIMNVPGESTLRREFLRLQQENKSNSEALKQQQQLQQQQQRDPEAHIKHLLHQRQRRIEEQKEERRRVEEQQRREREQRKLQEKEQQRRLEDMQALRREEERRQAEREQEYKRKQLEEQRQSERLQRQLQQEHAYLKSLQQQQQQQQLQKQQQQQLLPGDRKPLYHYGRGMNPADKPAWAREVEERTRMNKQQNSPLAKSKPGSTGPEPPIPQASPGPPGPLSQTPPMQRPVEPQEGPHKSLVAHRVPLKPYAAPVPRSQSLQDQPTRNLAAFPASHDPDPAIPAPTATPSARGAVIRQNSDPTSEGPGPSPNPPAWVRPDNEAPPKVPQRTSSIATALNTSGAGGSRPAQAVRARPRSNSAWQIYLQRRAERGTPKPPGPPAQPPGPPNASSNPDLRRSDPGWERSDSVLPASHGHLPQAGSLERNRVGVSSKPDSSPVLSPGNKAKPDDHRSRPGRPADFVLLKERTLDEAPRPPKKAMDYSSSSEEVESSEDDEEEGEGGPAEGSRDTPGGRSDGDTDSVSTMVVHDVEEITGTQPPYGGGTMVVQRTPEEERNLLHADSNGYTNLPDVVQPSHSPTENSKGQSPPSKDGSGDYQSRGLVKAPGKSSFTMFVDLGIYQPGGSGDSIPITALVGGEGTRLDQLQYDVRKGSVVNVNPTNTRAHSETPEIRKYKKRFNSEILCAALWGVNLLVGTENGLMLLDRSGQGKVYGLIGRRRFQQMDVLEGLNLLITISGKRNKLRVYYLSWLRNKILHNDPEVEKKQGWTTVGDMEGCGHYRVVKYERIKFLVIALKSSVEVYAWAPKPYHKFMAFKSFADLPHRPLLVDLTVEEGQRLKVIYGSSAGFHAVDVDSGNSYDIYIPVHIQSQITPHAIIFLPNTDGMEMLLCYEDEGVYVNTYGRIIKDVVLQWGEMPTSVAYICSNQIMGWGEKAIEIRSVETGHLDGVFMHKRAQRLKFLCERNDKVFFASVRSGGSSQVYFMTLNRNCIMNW

For `O=C1Nc2ccc(-c3cccnc3)cc2C1=Cc1cc(Br)c(O)c(Br)c1`, the inhibition turned out to be 88.3% in assay [1]; 4.87% in [2]; 16% in assay [3]; 2.6% in assay [4]; 31.7% in [5]; 3.55% in [6]. Also, the inhibition in assay [7] stood at 3.51%; in assay [8], 1.24%; in [9] it was 2.93%; in assay [10], 69.3%; in assay [11], 91.6%; in assay [12], 4.59%. Further, the inhibition in assay [13] came out at 5.62%; in assay [14], 45%; in [15] it was 81.6%; in [16], 9.98%; in [17] it was 39.6%; in assay [18], 10.3%. Also, the inhibition in [19] is 37.3%; in assay [20] it was 9.93%.

In the case of `CN(C)C(=O)O[C@@H]1CN[C@@H](C#Cc2cc3ncnc(Nc4ccc(OCc5cccc(F)c5)c(Cl)c4)c3s2)C1`, the inhibition came out at 8.44% in assay [1]; 2.09% in [2]; 5.86% in assay [3]; 0.89% in assay [4]; 14% in [5]; 1.67% in assay [6]. The inhibition in assay [7] is 6.26%; in assay [8], 0.47%; in assay [9], 2.35%; in [10], 2.96%; in assay [11], 6.27%; in assay [12] it was -0.21%. Moreover, the inhibition was 0.83% in assay [13]; 2.49% in assay [14]; 6.17% in [15]; -1.32% in [16]; 0.53% in assay [17]; -2.45% in assay [18]. The results for the inhibition in assay [19] and in assay [20] were -0.68% and 0.14%, respectively.

As to `Oc1cccc(-c2nc(-c3ccccc3)[nH]c2-c2ccncc2)c1`, the inhibition in assay [1] is 4.61%; in [2] it was 3.38%; in assay [3], 8.4%; in assay [4], 2.05%; in [5], -2.07%; in assay [6], 4.37%. Besides, the inhibition in [7] stood at 16.6%; in assay [8], 0.57%; in [9] it was 4.27%; in [10] it was 4.05%; in assay [11] it was 11.6%; in assay [12] it was 5.08%. The inhibition was determined as 4.94% in [13]; 5.57% in assay [14]; 8.96% in assay [15]; 5.39% in [16]; 8.96% in assay [17]; 5.44% in [18]. In addition, the inhibition stood at 7.6% in assay [19] and 0.83% in assay [20].

With `O=C(Nc1ccc(Oc2ccc3[nH]c(NC(=O)c4ccco4)nc3c2)cc1)Nc1cc(C(F)(F)F)ccc1F`, the inhibition in assay [1] was determined as 15.1%; in [2], 5.43%; in assay [3], 38.8%; in assay [4], 8.04%; in assay [5] it was 82.4%; in assay [6], 35.6%. Moreover, the inhibition in [7] is 76.7%; in assay [8] it was 2.98%; in assay [9], 28.9%; in assay [10], 0.47%; in assay [11], 5.1%; in [12] it was 0.55%. Also, the inhibition is 1.24% in [13]; 0.49% in assay [14]; -0.52% in assay [15]; -0.01% in [16]; 0.17% in [17]; -1.13% in assay [18]. For the same compound, the inhibition in assay [19] is -0.98%; in assay [20], 0.66%.

As to `COc1cccc(-n2nc(C)c3c(N/N=C(\C)c4ccncc4)ncnc32)c1`, the inhibition came out at 0.79% in assay [1]; 2.73% in [2]; 3.95% in [3]; 0.6% in assay [4]; 4.15% in assay [5]; 0.54% in assay [6]. In addition, the inhibition in assay [7] is 3.61%; in assay [8], -0.39%; in assay [9] it was 0.32%; in assay [10] it was 1.37%; in assay [11] it was 4.83%; in assay [12] it was -0.14%. Besides, the inhibition in [13] was -0.11%; in [14], 1.43%; in assay [15], 6.12%; in [16], 1.29%; in assay [17] it was 1.63%; in [18] it was 1.78%. The inhibition in [19] was 3.56%; in [20] it was -0.95%.

Consider `Cc1ccc2c(-c3ccnc(Nc4ccc5c(c4)OCCO5)n3)c(-c3ccc(C(F)(F)F)cc3)nn2n1`, for which the inhibition in assay [1] is 0.25%; in assay [2], -0.46%; in assay [3], -2.36%; in assay [4], 0.45%; in assay [5], 1.78%; in assay [6], 3.03%. For the same compound, the inhibition is 5.81% in assay [7]; 1.07% in assay [8]; 2.41% in assay [9]; 0.41% in assay [10]; -0.58% in assay [11]; 1.89% in assay [12]. Further, the inhibition in assay [13] is 1.58%; in [14] it was 0.81%; in [15] it was -1.31%; in [16], 0.92%; in [17] it was 3.55%; in assay [18] it was 0.03%. Besides, the inhibition amounted to 2.76% in [19] and 1.07% in [20].

Broadly, the inhibition is the change of the read-out against control, counted positive when it falls.
